From PubChem
GRK2 aptamer HTS: human GRK2 inhibition via aptamer displacement | bead flow cytometry, FAM-aptamer displacement from GRK2 | AID 488847 | inhibition of aptamer binding, % at 10 µM | 0.59% of 330,000 active;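 active = inhibition of aptamer binding above 40%, roughly 3 SD of noise, on plates passing a quality check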;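 also: median bead fluorescence of bound FAM aptamer so fluorescent compounds give negative values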
NadD inh: blocks S. aureus nicotinate mononucleotide adenylyltransferase. AID 602399. purified NadD enzyme, colorimetric absorbance read-out. 0.78% of 360,000 active. inhibition, % at 20 µM; in the data active = inhibition above about 26%
Beta2AR agonist: activates human beta-2 adrenergic receptor causing internalization. response, % (no concentration beside the values). 0.43% of 340,000 active. AID 504454. Am2.2-beta2AR cells, FAP receptor internalization, flow cytometry. P07550;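 active = response above a set limit, near 3 SD of response in nonfluorescent compounds, cut at about 42% in these data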
PP1 counter: blocks human PP1-alpha phosphatase, a PP5 counter-screen; purified PP1alpha, OMFP fluorescence; inhibition, % at 6.7 µM; 0.9% of 320,000 active;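 active = inhibition above the mean inhibition of all tested compounds plus 3 SD, computed separately for each screening campaign, cut at about 15% in these data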
Target sequence (P62136 whole entry, looked up): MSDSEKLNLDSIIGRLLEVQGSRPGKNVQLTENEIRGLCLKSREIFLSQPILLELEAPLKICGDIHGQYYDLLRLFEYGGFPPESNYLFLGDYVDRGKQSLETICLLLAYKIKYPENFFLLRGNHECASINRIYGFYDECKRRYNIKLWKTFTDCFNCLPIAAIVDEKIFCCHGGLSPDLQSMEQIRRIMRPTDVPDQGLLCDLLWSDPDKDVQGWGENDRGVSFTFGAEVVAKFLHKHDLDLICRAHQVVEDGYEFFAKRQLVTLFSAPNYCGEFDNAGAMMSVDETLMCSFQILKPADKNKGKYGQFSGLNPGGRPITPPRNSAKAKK
Exocytosis inh: lytic granule exocytosis inhibition; TALL-104 LAMP-1 surface exposure, flow cytometry; cells stimulated with thapsigargin and PMA; inhibition, % at 10 µM; 0.66% of 360,000 active; AID 651702;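 active = inhibition above about 55%, limit read from the data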
GRK2 CP1: human GRK2 inhibition confirmation, cherry pick 1. 4% of 2,000 active. shares compounds with GRK2 aptamer HTS. aptamer displacement, % at 10 µM. bead-bound GRK2, FAM-aptamer displacement, flow cytometry;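 active = aptamer displacement above 40%, near three times the noise of non-fluorescent compounds, on plates passing quality checks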;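 also: negative values mostly reflect intrinsic compound fluorescence rather than true enhancement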
Aptamer quench 1: quenches fluorescent RNA aptamer, GRK2 hit artifact; fluorescence change (kMESF span), kMESF (no concentration beside the values); 110 tested, under 10 active; shares compounds with GRK2 aptamer HTS; Fluorescent RNA aptamer beads, quenching, flow cytometry; hits give high values;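 active = compounds whose bead fluorescence drops by more than 37 kMESF across the dose range, marking them as dye quenchers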
FAM quench CP1: counter-screen for GRK2 aptamer inhibitors: fluorescent aptamer quenchers; shares compounds with GRK2 aptamer HTS; Carboxyfluorescein RNA aptamer on beads, flow cytometry quenching; hits give low values; fluorescence response (% of DMSO), % at 10 µM; 2,000 tested, under 10 active;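 active = compounds that quench the bead-bound fluorescent RNA probe, cutting fluorescence to under half of the solvent control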;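 also: counterscreen run without GRK2 so only probe quenching by compound is measured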
GRK2 confirm 2: human GRK2 inhibition confirmation, cherry pick 2; shares compounds with GRK2 aptamer HTS; bead-bound GRK2, FAM-aptamer displacement, flow cytometry; inhibition of aptamer binding, % at 10 µM; 360 tested, under 10 active; AID 504782;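 active = inhibition of aptamer binding above 40%, about triple the noise seen with nonglowing compounds, on plates passing quality control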;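 also: negative values mostly come from compounds that fluoresce themselves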
FAM quench SP: counter-screen for GRK2 binding hits: quenchers of fluorescent RNA aptamer; fluorescence response vs DMSO, % at 10 µM; shares compounds with GRK2 aptamer HTS; 360 tested, under 10 active; carboxyfluorescein RNA aptamer beads, flow cytometry quenching; hits give low values; AID 588494;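 active = response vs DMSO under 50%, meaning signal dropped by over half, treated as fluorescence quencher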;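 also: labelled aptamer on streptavidin beads without GRK2 as a quench counter-screen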
Each line names hits and unclear results; the compound was inactive in the other large screens (follow-up assays come after a bar, where shown). Rows were chosen to be rich in hits. Some 2.9% of all compounds tested hit in one or more screens of this group.

Cc1ccccc1N1C(=O)c2ccccc2C1O (centres undefined)	none
COc1ccc([C@@H]2CC(=O)c3c(O)cc(O[C@@H]4O[C@H](CO[C@@H]5O[C@@H](C)[C@H](O)[C@@H](O)[C@H]5O)[C@@H](O)[C@H](O)[C@H]4O)cc3O2)cc1O	GRK2 aptamer HTS 56 | GRK2 CP1 inactive | FAM quench CP1 inactive
COc1cc(C(=O)NCCCN2CCCC2=O)cc(OC)c1OC	GRK2 aptamer HTS 94 | GRK2 CP1 inactive | FAM quench CP1 inactive
COc1ccc2ccccc2c1/C=N/NC(=O)c1cccc([N+](=O)[O-])c1	none
Cc1ccc(/C=C2/C(=N)N3N=C(CC(=O)N4CCCC4)SC3=NC2=O)cc1	GRK2 aptamer HTS 44.0 | GRK2 CP1 inactive | FAM quench CP1 inactive
Cc1ccc2c(c1)C(c1ccc(N3CCOCC3)cc1)=NNC(c1cccs1)=N2	GRK2 aptamer HTS 100 | GRK2 CP1 inactive | FAM quench CP1 inactive
COC(=O)C1=C(O)C(C(=O)OC)C(c2ccc(C)cc2)C(C#N)(C#N)C1c1ccc(C)cc1 (centres undefined)	none
O=C(O)c1ccc(-c2ccc(/C=c3/sc4nc5ccccc5n4c3=O)o2)cc1Cl	GRK2 aptamer HTS 80 | GRK2 CP1 60 | Aptamer quench 1 inactive | FAM quench CP1 inactive
CCCc1cc(=O)oc2c(CN3CCN(C)CC3)c(O)ccc12	GRK2 aptamer HTS 51.0 | GRK2 CP1 inactive | FAM quench CP1 inactive
COc1ccccc1Nc1ccc(C(=O)NCc2cccs2)cn1	none
NS(=O)(=O)c1ccc(CCNC(c2ccccc2)c2ccccc2)cc1	none
CC(NCCN(C)C)C1CCC2C3CCc4cc(O)ccc4C3CCC12C (centres undefined)	none (no result: GRK2 aptamer HTS, PP1 counter)
NC(=O)c1ccc(NCCc2cccs2)cc1	none (no result: GRK2 aptamer HTS, Beta2AR agonist, PP1 counter)
CC(C)[C@H](NC(=O)c1cc2cc(Cl)ccc2n1C)C(=O)N[C@@H](C(=O)O)c1ccccc1	none
Cc1cccc(C)c1Nc1nnc(SCc2nc3ccccc3c(=O)[nH]2)s1	none
Clc1c2c(nc3ccccc13)CCC2	none | GRK2 confirm 2 inactive | FAM quench SP inactive
CC1(C(=O)NS(=O)(=O)c2cccc(C#N)c2)CCN1C(=O)CC1CCCCC1 (centres undefined)	none (no result: GRK2 aptamer HTS, Beta2AR agonist, PP1 counter)
Cc1ccc(-c2cc(=O)c3ccccc3[nH]2)cc1	none
Nc1ccc(-c2nc3ccc([N+](=O)[O-])cc3[nH]2)cc1	none
Cc1ccc(C(=O)N/C(=C\c2cccs2)C(=O)N2CCOCC2)cc1C	none
C[C@@H](NC(=O)c1[nH]cnc1C(=O)Nc1ccon1)c1ccccc1	none
CC1CN(c2nc3ccccc3nc2NS(=O)(=O)c2ccccc2)CC(C)O1 (centres undefined)	none (no result: PP1 counter)
NNc1ccc2nnc(C(F)(F)C(F)(F)C(F)(F)F)n2n1	GRK2 aptamer HTS 80 | GRK2 CP1 inactive | FAM quench CP1 inactive
CC[n+]1ccccc1/C=C1\Sc2ccc(C)cc2N1C	none
O=C(O)C1=C[C@H](c2ccc(F)cc2)C[C@H](OCCCCO)O1	none
COc1ccc(C(=O)C2CCCN(Cc3cnc(N4CCOCC4)s3)C2)cc1F (centres undefined)	none | GRK2 CP1 inactive | FAM quench CP1 inactive
COc1ccc(CC(=O)Nc2nc(-c3ccc(F)c(F)c3)cs2)cc1	GRK2 aptamer HTS 92.0 | GRK2 CP1 inactive | FAM quench CP1 inactive
Cn1cccc1C(=O)C(=O)Nc1ccccc1	none
COc1ccc(F)cc1C1=CC(=O)C[C@H](c2ccc3c(c2)OCO3)C1	GRK2 aptamer HTS 41 | GRK2 CP1 inactive | FAM quench CP1 inactive
COc1cc(Br)c(/C=C/c2ccc3cccc(O)c3n2)cc1OC	none
CC(CNc1nc2ccccc2n2cnnc12)c1ccccc1 (centres undefined)	GRK2 aptamer HTS 42.0 | GRK2 CP1 inactive | FAM quench CP1 inactive
Cc1ccc(S(=O)ONc2cccc(NOS(=O)c3ccc(C)cc3)c2)cc1 (centres undefined)	none (no result: GRK2 aptamer HTS, Beta2AR agonist, PP1 counter)
Cc1nc(NC(C)C)c2cnn(CCc3ccccc3)c2n1	none
CCN(C(=O)c1cc2c(=O)[nH]c3ccc(C)cc3c2s1)c1cccc(C)c1	none
OCC[C@@H]1C[C@H](O)[C@@H](O)[C@@]2(OCCc3cc(Cl)ccc32)O1	none (no result: GRK2 aptamer HTS, Beta2AR agonist, PP1 counter)
O=C(CNS(=O)(=O)c1ccc(Cl)c(C(F)(F)F)c1)NC1CCCCCC1	GRK2 aptamer HTS 43.0 | GRK2 confirm 2 inactive | FAM quench SP inactive
CCOC(=O)/C(N=Nc1ccc2c(c1)OCO2)=C(\C)O	none
COc1ccc(C[C@H]2CN3C(=NC[C@@H]3C(C)C)N2C[C@H](C)NC(=O)c2ccc(C)c(Br)c2)cc1	none
O=C(NCC1CCCO1)c1cn(Cc2ccccc2)nc1-c1ccc(Cl)cc1 (centres undefined)	GRK2 aptamer HTS 45 | GRK2 CP1 inactive | FAM quench CP1 inactive
COc1ccc(CNC(=O)c2ccccc2[N+](=O)[O-])cc1	none
CC1(C)Cc2c(sc3ncnc(NNC(=S)NCc4ccccc4)c23)CO1	GRK2 aptamer HTS 91 | GRK2 CP1 inactive | FAM quench CP1 inactive
N#C/C(=C\c1c(N2CCC(C(N)=O)CC2)nc2ccccn2c1=O)S(=O)(=O)c1ccc(Cl)cc1	GRK2 aptamer HTS 41 | GRK2 CP1 inactive | FAM quench CP1 inactive
COc1ccc(N2C(=O)c3ccccc3NC(=O)C2C(=O)Nc2ccc3c(c2)OCCO3)cc1 (centres undefined)	none (no result: GRK2 aptamer HTS, NadD inh, Beta2AR agonist, PP1 counter)
Cc1ccc(C)c(N2C(=N)S/C(=C\c3ccc(-c4ccccc4C(=O)O)o3)C2=O)c1	none
CC(=O)Oc1ccc([N+](=O)[O-])cc1N1C(=O)c2ccccc2C1=O	GRK2 aptamer HTS 100.0 | GRK2 confirm 2 inactive | FAM quench SP inactive
CC(=O)n1cc([C@@H]2C=C(C(=O)Nc3ccccc3)O[C@H](OCc3ccc(CO)cc3)C2)c2ccccc21	GRK2 aptamer HTS 64.0 | GRK2 CP1 inactive | FAM quench CP1 inactive
C/C(=N\NC(=O)c1cccc(N/N=C(\C)c2ccccc2)c1)c1ccccc1	none
